HNF4A DNA FP: change in binding of human HNF4 alpha to DNA; P41235; HNF4a-FITC DNA binding, fluorescence polarization, 1 h; activity change, % at 10 µM; 360,000 compounds, 0.3% hits; in the data active means activity change above about 30%, passing the limit was not always enough
Fh CTSL1 inh: blocks F. hepatica cathepsin L1 in PFM18AAP counter-screen | 300,000 compounds, 0.49% hits | AID 1906 | inhibition, % at 5.96 µM | recombinant F. hepatica cathepsin L1, Z-Leu-Arg-MCA fluorescence;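 active means inhibition above the mean of all tested compounds plus 3 SD, set per screening campaign, cut at about 17% in these data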
PHOSPHO1 inh: blocks human PHOSPHO1 phosphatase activity; Q8TCT1; recombinant PHOSPHO1, absorbance phosphatase assay; inhibition, % at 13.3 µM; 290,000 compounds, 1.1% hits; AID 1565; in the data active means inhibition above about 60%
Target sequence (Q8TCT1 whole entry, looked up): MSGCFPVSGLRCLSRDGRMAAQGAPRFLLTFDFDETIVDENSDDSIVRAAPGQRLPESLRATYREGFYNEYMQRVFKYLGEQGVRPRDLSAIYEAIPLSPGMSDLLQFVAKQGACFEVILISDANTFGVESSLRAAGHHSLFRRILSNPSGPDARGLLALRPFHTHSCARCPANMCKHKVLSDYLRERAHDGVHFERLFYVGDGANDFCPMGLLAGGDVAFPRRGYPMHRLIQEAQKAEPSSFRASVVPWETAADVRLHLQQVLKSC
TPT1 inhibitor: blocks Candida albicans tRNA 2'-phosphotransferase; 300,000 compounds, 0.81% hits; inhibition, % at 5 µM; AID 1962; recombinant caTPT1, FP RNA substrate dephosphorylation;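 active means inhibition above the mean of all tested compounds plus 3 SD, set per screening campaign, cut at about 24% in these data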
Rpn11 inh: Rpn11 (human) deubiquitinase inhibition | human 26S proteasome, Ub4-pepOG fluorescence polarization; 20S core pre-blocked with epoxomicin | inhibition, % at 20 µM | 360,000 compounds, 0.59% hits | AID 588493;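 active means inhibition at 20 µM, scaled to each plate's controls, above about 33%, limit read from the data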
CendR NRP1 mod: modulators of CendR peptide binding to human neuropilin-1. 360,000 compounds, 0.85% hits. FAM-RPARPAR peptide binding to NRP-1, fluorescence polarization. O14786. inhibition, % at 25 µM;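 active means inhibition or corrected inhibition above about 18%, plus a signal ratio from 0.5 to 1.5, limit read from the data, passing the limit was not always enough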
caTPT1 confirm: TPT1 (C. albicans) inhibition, confirmation | recombinant caTPT1, fluorescence polarization, RNase T1 coupled | 2,400 compounds, 74% hits | AID 2149 | inhibition, % at 5 µM | shares compounds with TPT1 inhibitor;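 active means inhibition above the primary screen limit, the mean inhibition of all tested compounds plus 3 SD, cut at about 25% in these data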
RNase T1 counter: counter-screen for TPT1 inhibitors: inhibitors of Aspergillus oryzae RNase T1 | shares compounds with TPT1 inhibitor | RNase T1 cleavage, fluorescence polarization, 1536-well | inhibition, % at 5 µM | 2,400 compounds, 83% hits | AID 2153;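 active means inhibition above the solvent-only control well mean plus 3 SD, limit set per screening run, cut at about 23% in these data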;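 further: inhibitors block cleavage so intact labeled substrate keeps polarization high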
Target sequence (P00651 whole entry, looked up): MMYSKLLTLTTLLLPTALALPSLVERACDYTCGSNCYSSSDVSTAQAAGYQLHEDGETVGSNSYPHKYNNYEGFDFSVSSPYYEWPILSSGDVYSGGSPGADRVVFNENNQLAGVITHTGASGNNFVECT
A number is an active result; - = inactive; . = no result given; + = active, no number. Hits are enriched below; roughly 3.3% of the tested compounds scored in any of these assays.

SMILES | HNF4A DNA FP | Fh CTSL1 inh | PHOSPHO1 inh | TPT1 inhibitor | Rpn11 inh | CendR NRP1 mod | caTPT1 confirm | RNase T1 counter
O=C(COc1ccccc1)c1cn(CC(=O)N2CCOCC2)c2ccccc12 | - | - | - | 27.3 | - | - | 25.9 | 36.6
CN(C)S(=O)(=O)c1ccc2c(c1)/C(=C/c1cc3c([nH]1)CCCC3)C(=O)N2 | - | - | . | 153 | . | - | 155 | 145
CCOC(=O)N1CCC(N2C(=O)c3ccc(C(=O)NCCC(C)C)cc3C2=O)CC1 | - | - | - | - | - | - | . | .
Cc1cccc(/C=C2\Sc3ccc(C(=O)NCC4CCCO4)cc3N(C)C2=O)c1 (centres undefined) | - | - | - | - | - | - | . | .
O=[N+]([O-])c1cccc(C2NCC(c3ccccc3Cl)c3c2[nH]c2ccccc32)c1 (centres undefined) | - | - | - | 130.6 | - | - | - | -
COC(=O)CN1C(=O)S/C(=C/c2ccc(N3CCCCC3)o2)C1=O | - | - | - | 181 | . | - | 191 | 170
C[C@@H]1CN([C@@H](C)CO)C(=O)c2cc(NS(=O)(=O)c3ccc(Cl)cc3)ccc2O[C@H]1CN(C)Cc1ccncc1 | - | . | . | . | - | - | . | .
Cc1c(-c2ccccc2)oc2c(C(=O)N3CCN(c4ccc([N+](=O)[O-])cc4)CC3)cccc2c1=O | - | - | - | - | - | - | . | .
COc1ccc(-c2ccc(C3C(C#N)=C(N)Oc4n[nH]c(C)c43)o2)cc1 (centres undefined) | 61.0 | - | - | 110.9 | 73.2 | - | 99.0 | 101.4
CN(Cc1ccc(OC(F)F)cc1)C(=O)c1cccc(S(=O)(=O)N2CCN(c3ccccc3)CC2)c1 | - | . | . | . | - | - | . | .
NC(=O)C1=C[C@@H](c2ccc(Br)cc2)C[C@@H](OCc2ccc(CO)cc2)O1 | - | - | - | - | - | - | . | .
O=C1CSC(c2cn(-c3ccccc3)nc2-c2ccccc2)N1Cc1ccco1 (centres undefined) | - | - | - | - | - | - | . | .
CCOC(=O)CC1C(=O)NCCN1C(=O)c1ccc(C)cc1 (centres undefined) | - | - | . | - | - | - | . | .
CCOC(=O)N1CCN(c2cc(NCCC(=O)O)c3c4c(onc24)-c2ccccc2C3=O)CC1 | - | 21 | - | 137 | . | - | 185 | 152
CC(=O)N1CCOc2cc(S(=O)(=O)N3CCN(c4ccccc4)CC3)c(Cl)cc21 | - | - | - | - | - | - | . | .
COc1cc(/C=C2\Oc3cc(O)ccc3C2=O)ccc1O | - | - | - | 46.9 | . | - | 51.0 | 59.3
Cc1ccc(NC(=O)/C(C#N)=C/c2cn(CC(=O)NCc3ccco3)c3ccccc23)cc1C | - | - | - | 29 | . | - | 67 | 80
CCn1cc(/C=C/c2cc[n+](C)cc2)c2ccccc21 | - | - | - | 39.4 | . | - | 42.5 | 49.8
COc1cc(NC(=S)NCc2ccco2)cc(OC)c1OC | - | - | - | - | - | - | . | .
COc1cccc(C2=CC(c3ccc(N(C)C)cc3)n3ncnc3N2)c1 (centres undefined) | . | - | - | 38.2 | . | . | 33.8 | 42.9
O=C(Nc1sccc1C(=O)NCc1ccco1)c1cccnc1 | - | - | - | 24 | - | - | 42 | 56
C/C(=C\c1cc2ccccc2o1)C1Nc2cccc3cccc(c23)N1 | - | . | . | . | - | - | . | .
O=S(=O)(c1ccc(-c2ccon2)s1)N1CCN(c2ccncc2)CC1 | . | - | - | 44.2 | . | . | - | 26.0
C=CCN1C(=O)/C(=C/c2ccc(O)c(OC)c2)S/C1=N/c1nccs1 | 95.2 | - | - | 67.9 | . | - | 74.3 | 77.0
COc1cc(/C=C(\C#N)c2nc3ccccc3n2C)cc(OC)c1O | - | - | - | 83 | . | - | 101 | 101
SMILES | HNF4A DNA FP | Fh CTSL1 inh | PHOSPHO1 inh | TPT1 inhibitor | Rpn11 inh | CendR NRP1 mod | caTPT1 confirm | RNase T1 counter
CC(C)C(C(=O)O)N1C(=O)/C(=C/C=C/c2ccco2)SC1=S (centres undefined) | - | - | - | 83 | . | - | 88 | 64
O=C(Cn1cnc2c(nnn2-c2cccc(F)c2)c1=O)Nc1ccc2c(c1)OCCO2 | - | - | - | - | - | - | . | .
COc1cc([N+](=O)[O-])ccc1-c1ccc(/C=N/NC(N)=O)o1 | 86.7 | - | - | 51.2 | . | - | 58.3 | 67.9
Cc1ccsc1C1NC(=O)c2c(sc3c2CCN(C)C3)N1 (centres undefined) | - | - | - | 60.8 | - | - | 55.5 | 65.0
CCOC(=O)C1CCCN(C(=O)c2cccc(OC(F)(F)F)c2)CC1 (centres undefined) | - | . | . | . | - | - | . | .
COCCn1c(-c2ccco2)nc2nc3ccccc3nc21 | - | - | - | - | - | - | . | .
O=C1/C(=C/C=C/c2ccco2)SC(=S)N1c1ccc(O)cc1 | - | - | - | 28 | 95 | - | 50 | 56
COc1ccccc1CNc1ccc(CNc2ncn[nH]2)cc1 | - | - | - | - | - | - | . | .
COC(=O)/C=C/C(=O)N1CCN(c2cccc(Cl)c2)CC1 | . | - | - | 47.5 | . | . | - | -
CCOC(=O)c1sc(NC(=O)C2CC(=O)N(c3ccccc3OC)C2)nc1C (centres undefined) | - | . | . | . | - | - | . | .
c1ccc(-c2cn3nc(-c4ccccc4)c(-c4ccccc4)nc3n2)cc1 | - | - | - | 34 | - | - | 44 | 51
CCOC(=O)c1ccc(NC(=S)N2CCN(CCO)CC2)cc1 | - | - | . | - | - | - | . | .
COc1ccc(C(=O)/C=C2\NCCc3cc(OC)c(OC)cc32)cc1OC | - | - | . | 53.2 | - | - | - | 25.1
O=C(NCCS(=O)(=O)N1CCN(c2ccccc2)CC1)C1CCCC1 | - | - | . | - | - | - | . | .
COc1ccccc1N1CCN(C(=O)CSc2nnc(C)n2C2CC2)CC1 | - | . | . | . | - | - | . | .
CC(C)(C)C(=O)Nc1cccc(-c2cc(-c3c(Cl)cccc3Cl)no2)c1 | - | - | - | - | - | - | . | .
O=C(/C=C/c1ccc2ccccc2n1)c1cc(Br)ccc1O | - | - | - | 43 | . | - | - | 23
c1ccc(-c2nnc(N3CCCC3)nc2-c2ccccc2)cc1 | - | . | - | . | - | - | . | .
CC(C)CNC(=O)COC(=O)c1c2c(nc3ccccc13)/C(=C\c1cccs1)CC2 | - | . | . | . | - | - | . | .
C=CCOC(=O)C1=C(C)OC(N)=C(C#N)C1c1ccc2c(c1)OCO2 (centres undefined) | - | - | - | - | - | - | . | .
Cc1ccc2nc(N/N=C\c3ccc([N+](=O)[O-])o3)nc(-c3ccccc3)c2c1 | - | - | - | 52.3 | - | - | 49.5 | 44.1
O=C(O)c1ccccc1NS(=O)(=O)c1cccc(-n2sc3ccccc3c2=O)c1 | - | - | - | - | - | - | . | .
COC(=O)c1ccc(CNC(=O)C2CCC(=O)N(CCc3ccccc3)C2)cc1 (centres undefined) | - | . | - | . | - | - | . | .
COc1ccccc1NC(=O)CSc1nc(C)c2c(c1C#N)CCCC2 | - | - | - | - | - | - | . | .
COc1ccc(OC)c(/C=C2\NC(=O)NC2=O)c1 | - | - | - | - | - | - | . | .

Screens from PubChem.
